# Assay outcomes deposited in PubChem by National Center for Advancing Translational Sciences (NCATS).
# Compounds with a hit are over-represented: about 19% of the library has one in this group of screens.
# HT1080 IDH1KD tx – kills HT-1080 cells with IDH1 knockdown | Potency, µM (series often up to 46.1 µM), usual class: cytotoxic | HT-1080 IDH1 knockdown viability, ATP luminescence, 48 h | 2% of 360,000 active | AID 686971
#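 Viability of IDH1-knockdown HT-1080 fibrosarcoma cells was assessed by CellTiter-Glo after 48 h at 37 °C with titrated compound; concentration-effect curves were classified by fit quality and response size.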
# TDP1 cell CPT – DT40-hTDP1 cell growth loss with CPT; AID 686979; Potency, µM (top dose mostly 46.2 µM), usual class: inhibitors; chicken DT40 Tdp1-/-;hTDP1 cells + 20 nM CPT, ATP luminescence, 48 h; 12% of 420,000 active; further: nearly all actives have a fitted effect of over 55% in size
#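 Chicken DT40 Tdp1-/- cells complemented with human TDP1, 400 cells/well, exposed to compounds plus 20 nM camptothecin for at least 48 h at 37 C; viability read as ATP content by CellTiter-Glo luminescence.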
# IL1B secr inh – inhibitors of inflammasome signaling (IL-1 beta secretion); AID 743279; 4.7% of 360,000 active; activity change, % at 57.5 µM; THP-1 LPS/ATP IL-1B secretion, AlphaLISA, 16 h; hits give low values; in the data active means activity change below about -50%; inconclusive means mostly about -30% to -49%
#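 Secreted IL-1B measured by AlphaLISA bead assay after 16 h compound exposure of THP-1 cells; compounds (final up to 57.5 uM) added 1 h before LPS (250 ng/mL) and ATP (1.25 mM) stimulation; lower signal means less secretion.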
# HT1080-NT tox – kills 2HG-producing HT-1080-NT fibrosarcoma cells | HT-1080-NT fibrosarcoma viability, CellTiter-Glo ATP luminescence, 48 h | Potency, µM (top dose mostly 46.1 µM), hits mostly cytotoxic | 1.6% of 360,000 active;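 further: NT is the 2HG producing partner of a matched IDH1 knockdown line; nearly all actives have a fitted effect of over 55% in size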
#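 Read-out is CellTiter-Glo luminescence after 10 minutes at room temperature, following 48 hours' compound treatment of HT-1080-NT cells (750 cells/well, RPMI, 5% FBS, 37 degrees C).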
# DT40 TDP1 no CPT – qHTS for Inhibitors of human tyrosyl-DNA phosphodiesterase 1 (TDP1): qHTS in cells in absence of CPT | DT40 Tdp1-/- hTDP1 cells, no CPT, ATP luminescence, 48 h | AID 686978, 2013 | 15% of 420,000 active | Potency, µM (doses to about 46.2 µM), usual class: inhibitors; further: nearly all actives have a fitted effect of over 55% in size
#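 Cells were dispensed at 400 per well, compounds added by pin tool, plates incubated ≥48 hr at 37 °C, then CellTiter-Glo added for 30 min at room temperature before luminescence reading. Line: DT40 Tdp1-/- complemented with hTDP1; camptothecin omitted.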
# A number is an active result; . = inactive; ? = inconclusive; / = no result shown; [ ] = dose if it differs, or a comment. Unless noted, the call rests on the fitted dose curve; in most records, active means well fitted curve in the direction sought with a large enough effect; inconclusive means small, poorly fitted or top-dose-only effect, or another doubt; inactive means no such curve, though single readings can be large; an effect the other way counts as inactive or inconclusive.
SMILES,HT1080 IDH1KD tx,TDP1 cell CPT,IL1B secr inh,HT1080-NT tox,DT40 TDP1 no CPT
O=C(Nc1ccc2c(c1)OCCO2)C(c1ccccc1)n1c(=O)c(-c2cc3ccccc3[nH]2)nc2ccccc21 (centres undefined),?,?,.,.,?
CCc1cccc2c(C#N)cn(CC(=O)NCCOC)c12,.,.,?,.,.
COc1ccc(Cl)cc1NC(=O)CN(c1ccccc1)S(=O)(=O)N(C)C,.,29.1µM,.,.,18.4µM
O=C(N/N=C/c1ccc(O)cc1)c1ccncc1,.,.,.,.,.
Cc1ccc(CNc2oc(-c3ccc(COc4ccc(Cl)cc4)o3)nc2C#N)cc1,/,.,/,/,?
O=c1cc(-c2ccc(O)c(O)c2)oc2c1ccc1ccccc12,.,16µM,.,.[9.24 µM],26µM
COc1cc(SC)ccc1C(=O)Nc1nc2ccccc2[nH]1,1.5µM,3.7µM,.,1.6µM,2.1µM
Cc1cccc(C)c1NC(=S)NC(=O)CCc1ccccc1,11.2µM,.,.,10µM,.
Cc1ccc(CSc2cn(CC(=O)N3CCCCCC3)c3ccccc23)cc1,/,?,/,/,21µM
O=C(c1cc2nc(-c3cccs3)cc(C(F)(F)Cl)n2n1)N1CCCc2ccccc21,.,?,?,.,?
CC(=O)c1ccc(OC(=O)Cc2cccc3ccccc23)cc1,.,.,.,.,.
CCN(Cc1ccccc1)C(=O)COC(=O)c1cnc(C)cn1,.,.,.,.,.
Cc1ccc(C(=O)Nc2nc(-c3ccccn3)cs2)o1,?,5.8µM,.,.,3.7µM
O=C(COc1ccc(Cl)cc1Cl)NCc1ccco1,.,.,.,.,.
CCCN(CC(=O)Nc1ccc(C)cc1Br)CC(=O)Nc1ccc(F)c(F)c1F,.,?,.,.,18.4µM
COc1ccccc1NS(=O)(=O)c1cccc(N=C2N=C(N)c3ccccc32)c1,.,.,-66.2,.,23.1µM
COC(=O)C1=COC(C)C2CN3CCc4c([nH]c5cc(OC)c(OC)cc45)C3CC12 (centres undefined),.,?,.,.,?
Cc1ccc(NC(=O)NC2CCCCC2)cc1Cl,.,.,?,.[9.24 µM],.
Cc1ccc(CN2CC(N3CCCC3)CS2(=O)=O)cc1 (centres undefined),.,.,.,.,.
CN(C)CCCNc1nc2cc(-c3cncnc3)sc2c(=O)n1C,.,.,.,.,.
COc1cccc(-c2ccnc(-n3ncc(C(=O)NCC(C)(C)CN(C)C)c3C)n2)c1,/,.,/,/,.
O=C(c1nn2c(C(F)(F)F)cc(-c3ccco3)nc2c1Br)N1CCCc2ccccc21,10µM,16µM,.,23µM,12µM
COc1ccc(OC)c(S(=O)(=O)Nc2cc3c4c(c2)CC(=O)N4CCC3)c1,.,?,.,.,15µM
CCOc1ccc(-c2nn(-c3ccccc3)cc2/C=C(\C#N)S(=O)(=O)c2ccccc2)cc1C,?,?,.,.,13µM
CS(=O)(=O)c1ccc2nc(NC(=O)Nc3ccc(Cl)c(Cl)c3)sc2c1,.,?,.,?,9.2µM
SMILES,HT1080 IDH1KD tx,TDP1 cell CPT,IL1B secr inh,HT1080-NT tox,DT40 TDP1 no CPT
Cc1nc2c(C(=O)N3CCN(C)CC3)cnn2c(C)c1Cc1ccc(Cl)cc1,.,.,.,.,.
COc1cccc(NS(=O)(=O)c2ccc3c(c2)CCCN3C(C)=O)c1,.,?,.,.,?
Cc1cccc(-n2c(SCC(=O)NCc3ccc4c(c3)OCO4)nc3ccccc3c2=O)c1,.,?,.,.,?
Cn1cnnc1SCC(=O)Nc1cc(S(=O)(=O)N2CCCCCC2)ccc1Cl,.,?,.,.,.
C(=N\Nc1nc2ccccc2[nH]1)/c1ccccn1,18µM,?,.,?,21µM
COc1cccc(-c2ncc3ccccc3c2COC(=O)c2ccc(Br)cc2)c1,.,.,.,.,?
CN(C)CC(O)COC(c1ccc(Cl)cc1)c1ccc(Cl)cc1 (centres undefined),?,?,-79,21µM,21µM
COCCCNC(=S)N1CCN(c2nc(C)nc3sc4c(c23)CCCC4)CC1,.,16.4µM,.,?,?
COC(=O)Nc1nc2ccc(S(=O)c3ccccc3)cc2[nH]1 (centres undefined),/,?,/,/,8.4µM
Cc1ccc(S(=O)(=O)N2CCC(C(=O)OCC(=O)N3CCCC(C)C3)CC2)cc1C (centres undefined),.,.,.,.,.
COC(=O)CCC(=O)c1oc2ccc(Br)cc2c1N,.,?,.,.,26µM
OCCC#Cc1ccc(CN2CCN(C3CCCCC3)C(CCO)C2)cc1 (centres undefined),.,.,.,.,.
COCCCNC(=O)c1c(NC(=O)c2cc(=O)c3ccccc3o2)sc2c1CCCC2,/,.,/,/,5.2µM
c1cnc2c(C3NCCc4c3[nH]c3ccccc43)cccc2c1 (centres undefined),.,?,?,.,?
c1ccc(-c2nc(NCC3CC3)nc3ccsc23)cc1,.,16.4µM,.,.,?
COc1cc(CNCCSc2nnnn2C)ccc1OCc1ccccc1C,/,16µM,/,/,?
CCN1CCN(C(=O)c2ccc(Cl)c(S(=O)(=O)N(C)c3ccccc3)c2)CC1,.,.,.,.,.
Cc1[nH][nH]c(=O)c1/C=N/N1CCOCC1,.,.,.,.,.
CN1CCN(c2cc(-c3ccc4ccccc4c3)nc3ccnn23)CC1,.,23µM,.,?,?
O=C(NCc1ccco1)c1cc(-c2cccs2)nc2ccccc12,.,?,.,.,?
COc1ccc(OC)c(-c2ccnc(-n3ncc(C(=O)N4CCN(CCO)CC4)c3C3CC3)n2)c1,/,.,/,/,.
Cc1cc(S(=O)(=O)N(Cc2ccc(F)cc2)CC2CCCO2)ccc1-n1cnnn1 (centres undefined),.,.,.,.,.
COc1ccccc1NC(=O)c1c(NCc2ccc(C)o2)sc2c1CCC(C)C2 (centres undefined),/,18µM,/,/,?
C[C@H]1COc2c(N3CCN(C)CC3)c(F)cc3c(=O)c(C(=O)O)cn1c23,.,?,.,.,9.2µM
O=C(CSc1nc(O)c(C/C=C/c2ccccc2)c(=O)[nH]1)Nc1cccc(F)c1,/,.,/,/,.
Cc1cc(NC(=O)CS(=O)(=O)c2cn(Cc3cccc(F)c3)c3ccccc23)no1,.,?,-55,.,?
COc1ccc(CC(=O)Nc2nc(-c3cccnc3)cs2)cc1,.,?,.,.,26µM
CC1Cc2[nH]c(=S)[nH]c(=O)c2C(c2ccc(C(C)C)cc2)O1 (centres undefined),.,.,.,.,.
COC(=O)C1CCN(C(=O)/C=C/c2ccc3c(c2)OCO3)CC1,.,?,.,.,16µM
